Many of the other results were omitted from the sample, so hits are more common in it than they were.
Dicer inh: inhibitors of human Dicer processing of pre-microRNA. Q9UPY3. cat-ELCCA pre-miR-21 Dicer processing, chemiluminescence; hits give high values. z-score at 25 µM. 6% of 47,000 active. AID 1347074; in the data active = z-score above about 3, passing the limit was not always enough;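 also: plate controls were vehicle for no effect and no enzyme for full effect; higher signal means more uncleaved substrate so more Dicer inhibition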
Target sequence (Q9UPY3 whole entry, looked up): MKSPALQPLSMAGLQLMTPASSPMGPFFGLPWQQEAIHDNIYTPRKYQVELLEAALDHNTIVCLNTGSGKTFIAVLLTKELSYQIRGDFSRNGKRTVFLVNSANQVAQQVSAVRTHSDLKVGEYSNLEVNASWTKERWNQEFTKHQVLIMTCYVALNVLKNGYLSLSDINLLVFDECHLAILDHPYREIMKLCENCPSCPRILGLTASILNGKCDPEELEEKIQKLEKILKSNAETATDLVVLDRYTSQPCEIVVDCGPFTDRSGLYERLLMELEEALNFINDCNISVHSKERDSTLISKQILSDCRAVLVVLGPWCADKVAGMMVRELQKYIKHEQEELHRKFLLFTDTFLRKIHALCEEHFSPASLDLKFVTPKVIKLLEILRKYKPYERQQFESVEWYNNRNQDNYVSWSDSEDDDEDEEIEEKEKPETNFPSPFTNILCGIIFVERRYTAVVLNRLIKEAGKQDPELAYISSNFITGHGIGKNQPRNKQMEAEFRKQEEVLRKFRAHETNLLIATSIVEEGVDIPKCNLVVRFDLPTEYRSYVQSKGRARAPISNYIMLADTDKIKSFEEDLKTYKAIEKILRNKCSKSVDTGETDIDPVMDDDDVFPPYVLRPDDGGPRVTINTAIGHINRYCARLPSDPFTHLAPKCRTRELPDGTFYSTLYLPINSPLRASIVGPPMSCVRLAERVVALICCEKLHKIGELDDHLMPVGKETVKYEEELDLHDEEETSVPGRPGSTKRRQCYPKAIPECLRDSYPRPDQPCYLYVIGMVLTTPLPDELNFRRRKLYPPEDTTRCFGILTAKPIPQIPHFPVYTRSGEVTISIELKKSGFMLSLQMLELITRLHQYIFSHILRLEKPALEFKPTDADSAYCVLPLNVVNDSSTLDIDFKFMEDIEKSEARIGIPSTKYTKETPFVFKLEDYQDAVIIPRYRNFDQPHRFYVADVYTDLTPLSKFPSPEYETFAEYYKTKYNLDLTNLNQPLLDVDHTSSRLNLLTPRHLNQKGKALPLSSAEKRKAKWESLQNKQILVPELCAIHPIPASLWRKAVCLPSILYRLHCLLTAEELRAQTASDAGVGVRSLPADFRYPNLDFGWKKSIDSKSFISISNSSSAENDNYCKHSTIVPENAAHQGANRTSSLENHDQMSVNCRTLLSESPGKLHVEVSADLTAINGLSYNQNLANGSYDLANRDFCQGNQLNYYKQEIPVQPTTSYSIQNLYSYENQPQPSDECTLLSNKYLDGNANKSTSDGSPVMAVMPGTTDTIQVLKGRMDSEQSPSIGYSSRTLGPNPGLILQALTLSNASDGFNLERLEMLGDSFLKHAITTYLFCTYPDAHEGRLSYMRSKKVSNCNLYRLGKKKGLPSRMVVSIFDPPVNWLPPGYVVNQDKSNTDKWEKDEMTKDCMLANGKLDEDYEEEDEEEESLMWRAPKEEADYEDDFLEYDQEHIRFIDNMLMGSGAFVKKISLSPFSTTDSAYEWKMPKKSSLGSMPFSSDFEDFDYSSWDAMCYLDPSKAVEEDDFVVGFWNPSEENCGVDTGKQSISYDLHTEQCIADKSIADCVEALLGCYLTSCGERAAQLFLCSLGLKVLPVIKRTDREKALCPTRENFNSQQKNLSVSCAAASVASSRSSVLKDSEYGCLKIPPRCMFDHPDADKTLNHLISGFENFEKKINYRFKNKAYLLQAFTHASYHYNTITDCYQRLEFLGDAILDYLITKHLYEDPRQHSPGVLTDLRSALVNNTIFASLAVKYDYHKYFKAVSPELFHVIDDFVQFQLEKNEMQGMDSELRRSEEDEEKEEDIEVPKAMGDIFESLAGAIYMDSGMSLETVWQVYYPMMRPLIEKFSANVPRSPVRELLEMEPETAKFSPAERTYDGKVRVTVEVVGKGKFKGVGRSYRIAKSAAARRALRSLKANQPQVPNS
An asterisk follows results filed as active.

SMILES	Dicer inh
O=C(CC1(O)C(=O)Nc2ccc(Cl)cc21)c1ccc(Cl)cc1 (stereo unspecified)	-0.72
Cc1cccn2cc(-c3ccc(NS(=O)(=O)c4ccccc4)cc3)nc12	1.5
COC(=O)C1=NN(c2ccccc2)C(=O)/C1=C\N(C)C	0.53
OC1(c2ccc(F)cc2)Cc2ccccc2C2=NCCN21 (stereo unspecified)	5.6*
Cc1cc(C=C2C(=O)NC(=S)NC2=O)cc(C)c1O	-1.6
Cc1c(C(=O)O)cc(C(C)(C)C)n1-c1ccccc1	0.95
O=S(=O)(NC1CCN(Cc2ccccc2)CC1)c1cccs1	10
COc1cc(C2c3c(oc4ccccc4c3=O)C(=O)N2c2nnc(C)s2)ccc1OCCC(C)C (stereo unspecified)	-0.62
CCCCN1C(=O)C(O)(CC(=O)c2ccc(C)s2)c2cc(Br)ccc21 (stereo unspecified)	2.3
Cc1c(S(=O)(=O)Nc2ccccc2C(=O)NCC2CC2)sc2ccc(Cl)cc12	-0.69
COc1nc(-c2ccccc2)ccc1-c1noc(-c2ccc(C)cc2)n1	1.5
CC(C)CC1CC(C)(c2csc(Nc3ccccc3)n2)OC1=O (stereo unspecified)	-0.72
O=S(=O)(Nc1nc(SCc2ccc(Cl)cc2)n[nH]1)c1ccc(-c2ccccn2)s1	3.4*
Cc1nc2c(cnn2-c2ccccc2)c(=O)n1NC(=O)Nc1ccc(Cl)c(Cl)c1	4.7*
O=C(Nc1ccc(OCc2ccccc2)cc1)Oc1ccccc1N1CCCCC1	4.8*
O=S(=O)(c1ccccc1)N1CCN(Cc2ccc3c(c2)OCO3)CC1	8
CN(C)c1ccc(C2=Nc3cccc4cccc(c34)N2)cc1	0.75
COc1ccc(C(=O)CSc2n[nH]c(-c3ccco3)n2)cc1	1.4
CCC12CN3CC(CC)(CN(C1)C3c1ccc(Br)cc1)C2=O (stereo unspecified)	-0.08
CC(C)c1ccc(-c2csc(NC(=O)C3C4CCC(C4)C3C(=O)O)n2)cc1 (stereo unspecified)	1.8
CCOC(=O)c1nnn(Cc2ccccc2)c1N	1.7
CCCNC(=O)NC1CCN(c2ncc(C(F)(F)F)cc2Cl)CC1	-0.24
O=C(c1ccc2c(c1)OCO2)N1CCN(Cc2ccc3c(c2)OCO3)CC1	-0.91
Cc1cc(C(=O)Nc2cc(C(F)(F)F)ccc2N2CCOCC2)nn1-c1ccccc1	1.7
COc1ccc([N+](=O)[O-])c(OC)c1C(=O)Nc1ccccc1C(=O)NCC1CC1	0
SMILES	Dicer inh
COC(=O)c1ccc(C(=O)OC)c(NC(=O)C2CC3CCC2C3)c1 (stereo unspecified)	4.3*
O=C(CSc1nc2ccccc2nc1N1CCOCC1)N1CCCc2ccccc21	3.4*
COc1ccc(OCC(O)CNC(C)C)cc1 (stereo unspecified)	0.45
CCCCC(=O)N1c2ccccc2NC2=C(C(=O)CCC2)C1c1cccs1 (stereo unspecified)	-0.59
COC(=O)/C(C#N)=C/c1cccc(Br)c1	9.3*
COc1cccc(N2CCCn3c2nc2c3c(=O)n(CC(=O)O)c(=O)n2C)c1	2.1
COc1ccc(C2C(C#N)=C(N)Oc3cc(O)ccc32)cc1C (stereo unspecified)	-0.6
COc1c(Br)c(Br)c(Br)c2c1OCCO2	-0.84
COc1cccc(-n2c(N)c(C#N)c3ccc([N+](=O)[O-])cc3c2=O)c1	-0.03
COC(=O)[C@H]1OC(O)[C@H](O)[C@@H](O)[C@H]1O (stereo partly specified)	5.8*
O=C(Nc1ccc(-c2nc3cc(Cl)ccc3o2)cc1)c1ccc([N+](=O)[O-])o1	1.2
CC1CC(C)CN(S(=O)(=O)c2cccc(-c3cn4cc(Cl)ccc4n3)c2)C1 (stereo unspecified)	-0.12
Cc1c(C#N)c(SCc2c(F)cccc2Cl)nc2ccccc12	-1
CCn1c2ccccc2c2cc(CN3CCC(N4CCCCC4)CC3)ccc21	-0.94
Cc1ccc(C(C)C)c(OCc2nc3ccccc3n2C)c1	0.86
O=C1Nc2ccccc2C1=Nc1ccc(Cc2ccc(N=C3C(=O)Nc4ccccc43)cc2)cc1	3.9*
Cc1ccc2ncnc(NC(CO)C(=O)O)c2c1 (stereo unspecified)	1.8
CC1CN(CN2C(=O)c3ccccc3C2=O)CC(C)O1 (stereo unspecified)	3.4*
COc1ccc(OCc2nc(-c3cccs3)no2)cc1	0.06
CCOc1ccccc1C(c1c(C)[nH][nH]c1=O)c1c(C)[nH][nH]c1=O	-6.8
Cn1c(=O)[nH]c(=O)c2c1nc(NCCCO)n2CCO	-0.15
COC(=O)c1ccc(Cl)cc1N(Cc1ccccc1)S(C)(=O)=O	-0.46
S=C(Nc1ccc(N2CCOCC2)nc1)Nc1cc(Cl)ccc1Cl	0.43
O=C(O)Cc1nc2ccc(Cl)cc2[nH]1	-0.26
CSc1ccc(-c2c(-c3cccs3)cc(-c3ccc(Cl)cc3)n2C)cc1	0.36
SMILES	Dicer inh
OC[C@H]1O[C@@H](Oc2ccccc2)[C@H](O)[C@@H](O)[C@@H]1O	1.7
COc1ccc(O)c(C2=NN3C(C2)c2cccc(OC)c2OC3c2ccncc2)c1 (stereo unspecified)	6.2*
CCN1C(=O)C2(/C(=C(/O)c3ccc(C)cc3)C(=O)C(=O)N2CCOC)c2ccccc21 (stereo unspecified)	2.5
CCOC(=O)c1cnc2ccc(Cl)cc2c1Nc1ccc(N(C)C)cc1	3.8*
O=C1c2cccc3cccc(c23)C(=O)N1CCNCCN1C(=O)c2cccc3cccc(c23)C1=O	1.2
COc1ccc(O)c(C2=NN3C(C2)c2ccccc2OC3c2ccsc2)c1 (stereo unspecified)	5.5*
Cc1csc2c(N3CCSCC3)ncnc12	-1.2
CNC(=O)N(CCS(=O)(=O)c1ccc(Cl)cc1)Cc1cccs1	-2.5
COc1ccc(OC)c(C(=O)c2oc3ccccc3c2NC(=O)CSc2ccccn2)c1	3.3*
COc1ccccc1OCC(O)CN1CCC(C)CC1 (stereo unspecified)	1.1
Cn1cnc([N+](=O)[O-])c1N1CCOCC1	-0.46
O=C1C(=O)N(c2nc3ccccc3s2)C(c2cccnc2)/C1=C(/O)c1ccc(Cl)cc1 (stereo unspecified)	-0.26
C#CC(C)(C)NC(=O)NCCCCCCNC(=O)NC(C)(C)C#C	1
CC(C)S(=O)(=O)c1cscc1NS(=O)(=O)c1ccc(Cl)cc1	-0.61
O=C(c1cnc2cc(-c3ccc(Cl)cc3)nn2c1)c1cc(F)ccc1O	0.04
CSc1ccccc1NC(=O)CCSc1nc(-c2ccco2)cc(C(F)(F)F)n1	-1
Cc1ccccc1OCCCn1c(C(C)O)nc2ccccc21 (stereo unspecified)	-0.15
O=C(Nc1cccc(NC(=O)c2c(F)cccc2F)n1)c1c(F)cccc1F	-0.22
CCCCN(CCCC)Cc1c(C)[nH]c2ccccc2c1=O	1.6
CCOc1ccccc1Oc1c(C)oc2cc(O)ccc2c1=O	0.76
Cn1c(SCc2ccc([N+](=O)[O-])cc2)nc2sc3c(c2c1=O)CCCC3	0.16
c1ccc2[nH]c(CCCc3nc4ccccc4s3)nc2c1	1.7
Cc1occc1-c1nnc(SCCC(=O)O)o1	1.4
CCOC(=O)C1=C(C)NC2=C(C(=O)CC(c3cccs3)C2)C1c1ccsc1 (stereo unspecified)	1.1
COc1cccc(OCC(O)Cn2cnc3cc(C)c(C)cc32)c1 (stereo unspecified)	1.2
Cn1c(=O)c2c(nc(NCc3ccco3)n2C)n(C)c1=O	-2.1
COC(=O)c1c(-c2c(Cl)cccc2Cl)noc1C(=O)N/N=C/c1c(Cl)cccc1Cl	0.1
ONC=Nc1cc(Cl)c(-n2cccc2)cc1Cl	-0.78

Screening results deposited in PubChem by Center for Chemical Genomics, University of Michigan.
